Results reported in PubChem BioAssay (EPA / NIEHS).
Inconclusive results are not listed. The source holds several records for some structures; these can differ, active in one and inactive in another. Activity calls are given as the source filed them. Rule for the calls, unless noted: active = hit-call score of the fitted dose curve at least 0.9, where 1 is the maximum; inactive = score below 0.9.

Legend:
[1] = read-out: Nuclear factor erythroid 2-related factor 2 (Homo sapiens) (UniProt Q16236); experiment: LTEA_HepaRG_NFE2L2: Life Technologies and Expression Analysis (LTEA) Assay for Nuclear factor erythroid 2-related factor 2 (NFE2L2) Transcription Factor using HepaRG (AID 2283527); conditions: mRNA level, 48 h; actives raise or lower the signal;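 note: TaqMan qRT-PCR transcript level normalised to ACTB GAPDH and POLR2A housekeeping genes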
Outline: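 NFE2L2 transcript level was read by qRT-PCR (housekeeping ACTB/GAPDH/POLR2A normalisation) after 48 h chemical treatment of HepaRG in serum-free induction medium. Duplicate 8-point half-log curves, top 100 uM, 0.5% DMSO vehicle; up- or down-regulation fitted against vehicle.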

[2] = read-out: succinate dehydrogenase complex iron sulfur subunit B (SDHB), SDHB (gene 6390); experiment: LTEA_HepaRG_SDHB: Life Technologies and Expression Analysis (LTEA) Assay for succinate dehydrogenase complex iron sulfur subunit B (SDHB) using HepaRG (AID 2283528); conditions: mRNA level, 48 h; actives raise or lower the signal
Outline: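 HepaRG, 48 h exposure, 8-pt half-log series from 100 uM in 0.5% DMSO, duplicates. Readout: SDHB mRNA by Fluidigm qRT-PCR vs housekeeping genes; bidirectional fit relative to DMSO.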

[3] = read-out: Signal transducer and activator of transcription 3 (Homo sapiens) (UniProt P40763); experiment: LTEA_HepaRG_STAT3: Life Technologies and Expression Analysis (LTEA) Assay for Signal transducer and activator of transcription (STAT3) using HepaRG (AID 2283529); conditions: mRNA level, 48 h; actives raise or lower the signal
Outline: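 STAT3 transcript quantified by qRT-PCR against three housekeeping genes (ACTB, GAPDH, POLR2A), fitted both directions relative to DMSO. HepaRG cultures exposed 48 h to eight half-log concentrations, top 100 uM, 0.5% DMSO, serum-free induction medium.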

[4] = read-out: solute carrier (SLCO1B1), SLCO1B1 (gene 10599); experiment: LTEA_HepaRG_SLCO1B1: Life Technologies and Expression Analysis (LTEA) Assay for solute carrier (SLCO1B1) using HepaRG (AID 2283530); conditions: mRNA level, 48 h; actives raise or lower the signal
Outline: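 HepaRG, serum-free induction medium, 48 h dosing, 8-pt half-log from 100 uM, 0.5% DMSO vehicle, duplicates. Readout: SLCO1B1 mRNA, qRT-PCR, ACTB/GAPDH/POLR2A normalization; up or down fit vs DMSO.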

[5] = read-out: sulfotransferase 2A1 (SULT2A1), SULT2A1 (gene 6822); experiment: LTEA_HepaRG_SULT2A1: Life Technologies and Expression Analysis (LTEA) Assay for sulfotransferase 2A1 (SULT2A1) using HepaRG (AID 2283531); conditions: mRNA level, 48 h; actives raise or lower the signal
Outline: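 Transcript levels of SULT2A1, quantified by qRT-PCR and normalized to three housekeeping genes, serve as the readout. Human HepaRG cultures receive test chemicals for 48 h at up to 100 uM in half-log steps, with 0.5% DMSO vehicle.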

[6] = read-out: Transforming Growth Factor (TGFA), TGFA (gene 7039); experiment: LTEA_HepaRG_TGFA: Life Technologies and Expression Analysis (LTEA) Assay for Transforming Growth Factor (TGFA) using HepaRG (AID 2283532); conditions: mRNA level, 48 h; actives raise or lower the signal
Outline: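 TGFA transcript quantified by qRT-PCR (Fluidigm arrays) against three housekeeping genes, after 48 hours chemical treatment of HepaRG cells. Top concentration 100 uM with half-log dilutions, 8 points, duplicates, 0.5% DMSO.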

[7] = read-out: Transforming Growth Factor (TGFB1), TGFB1 (gene 7040); experiment: LTEA_HepaRG_TGFB1: Life Technologies and Expression Analysis (LTEA) Assay for Transforming Growth Factor (TGFB1) Transporter using HepaRG (AID 2283533); conditions: mRNA level, 48 h; actives raise or lower the signal
Outline: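 HepaRG, 48 h post-plating, switched to serum-free induction medium; chemicals 100 uM top, half-log, 8 pts, 0.5% DMSO, dup; 48 h exposure; RNA → Fluidigm TaqMan qRT-PCR; norm ACTB/GAPDH/POLR2A; bidirectional fit vs DMSO.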

[8] = read-out: Tumor necrosis factor receptor 1 (TNFRSF1A), TNFRSF1A (gene 7132); experiment: LTEA_HepaRG_TNFRSF1A: Life Technologies and Expression Analysis (LTEA) Assay for Tumor necrosis factor receptor 1 (TNFRSF1A) using HepaRG (AID 2283535); conditions: mRNA level, 48 h; actives raise or lower the signal
Outline: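 Read-out is TNFRSF1A transcript level by TaqMan qRT-PCR, normalized to three housekeeping genes, scored as gain or loss of signal versus 0.5% DMSO. Human HepaRG cells received test chemicals for 48 h at up to 100 uM (half-log series).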

[9] = read-out: Thyroid Hormone Responsive (THRSP), THRSP (gene 7069); experiment: LTEA_HepaRG_THRSP: Life Technologies and Expression Analysis (LTEA) Assay for Thyroid Hormone Responsive (THRSP) using HepaRG (AID 2283536); conditions: mRNA level, 48 h; actives raise or lower the signal
Outline: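 THRSP transcript quantified by Fluidigm qRT-PCR against three housekeeping genes after 48 h chemical exposure of HepaRG cells in serum-free induction medium; eight-point half-log series, top 100 uM, 0.5% DMSO vehicle, duplicate wells.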

[10] = read-out: Cellular tumor antigen p53 (Homo sapiens) (UniProt P04637); experiment: LTEA_HepaRG_TP53: Life Technologies and Expression Analysis (LTEA) Assay for Tumor Protein P53 (TP53) using HepaRG (AID 2283537); conditions: mRNA level, 48 h; actives raise or lower the signal
Outline: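 HepaRG, 48 h exposure, top 100 uM, half-log 8-point, 0.5% DMSO vehicle, duplicates. Read: TP53 mRNA by TaqMan qRT-PCR, normalised to ACTB/GAPDH/POLR2A; bidirectional fit vs DMSO.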

[11] = read-out: UDP glucuronosyltransferase (UGT1A1), UGT1A1 (gene 54658); experiment: LTEA_HepaRG_UGT1A1: Life Technologies and Expression Analysis (LTEA) Assay for UDP glucuronosyltransferase (UGT1A1) using HepaRG (AID 2283538); conditions: mRNA level, 48 h; actives raise or lower the signal
Outline: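 HepaRG, 48 h chemical exposure (top 100 uM, half-log 8-pt, 0.5% DMSO vehicle), duplicate wells; qRT-PCR (TaqMan, Fluidigm array) for UGT1A1 mRNA, housekeeping-normalized; bidirectional curve fit vs DMSO baseline.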

[12] = read-out: UDP glucuronosyltransferase (UGT1A6), UGT1A6 (gene 54578); experiment: LTEA_HepaRG_UGT1A6: Life Technologies and Expression Analysis (LTEA) Assay for UDP glucuronosyltransferase (UGT1A6) using HepaRG (AID 2283539); conditions: mRNA level, 48 h; actives raise or lower the signal
Outline: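 HepaRG, 48 h post-plating switch to serum-free induction medium; chemical 48 h, 100 uM top, half-log x8, duplicate, 0.5% DMSO. Phenobarbital 1mM induction control. UGT1A6 mRNA by TaqMan qRT-PCR; gain/loss fit vs DMSO.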

[13] = read-out: X-box binding protein 1 (XBP1), XBP1 (gene 7494); experiment: LTEA_HepaRG_XBP1: Life Technologies and Expression Analysis (LTEA) Assay for X-box binding protein 1 (XBP1) using HepaRG (AID 2283540); conditions: mRNA level, 48 h; actives raise or lower the signal
Outline: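 Transcript levels of XBP1, measured by qRT-PCR and normalised to three housekeeping genes, were fitted bidirectionally relative to 0.5% DMSO controls. Human HepaRG cells received eight-point half-log dilutions from 100 uM for 48 h.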

[14] = LTEA_HepaRG_LDH_cytotoxicity: Cytotoxicity Assessment in the Life Technologies and Expression Analysis (LTEA) Assay (AID 2283563; active = hit-call score of the fitted dose curve at least 0.9, where 1 is the maximum)
Outline: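 Cells were thawed and plated for 48 h. Medium was then replaced with serum-free induction medium. Chemicals (8 half-log points, maximum 100 uM, 0.5% DMSO) were added in duplicate for 48 h, after which spent medium was assayed for LDH.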

[15] = TOX21_p53_BLA_p2_viability: Viability Assessment in the Tox21 HCT-116 p53 Agonism Beta-lactamase Assay, Phase 2 (AID 2283591; active = hit-call score of the fitted dose curve at least 0.9, where 1 is the maximum;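 note: compound exposure lasted 16 h at 37 °C; actives lower the ATP signal meaning cytotoxicity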)
Outline: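 Cytotoxicity readout: CellTiter-Glo ATP luminescence, 30 min at room temperature, after the beta-lactamase read. Cells were HCT116 exposed 16 h at 37C to compounds pin-transferred at 217-fold dilution from DMSO stocks.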

[16] = biological target: Cellular tumor antigen p53 (Homo sapiens) (UniProt P04637); experiment: TOX21_p53_BLA_p2_ratio: Tox21 HCT-116 p53 Agonism Beta-lactamase Assay, Ratio, Phase 2 (AID 2283592; active = hit-call score of the fitted dose curve at least 0.9, where 1 is the maximum)
Outline: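 Plated HCT116 p53-bla cells (4000/well) received compound after 5 h, then 16 h at 37C/5% CO2. CCF4-AM added, 2 h RT. Ratio of 460 to 530 nm emission taken as the p53 reporter signal.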

[17] = TOX21_p53_BLA_p3_viability: Viability Assessment in the Tox21 HCT-116 p53 Agonism Beta-lactamase Assay, Phase 3 (AID 2283593; active = hit-call score of the fitted dose curve at least 0.9, where 1 is the maximum;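 note: cells exposed to compound for 16 h before reading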)
Outline: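 Cellular ATP was quantified by CellTiter-Glo luminescence, read after 30 min at room temperature. Beforehand, HCT116 cells (4000/well) received compound 5 h post-seeding, 217-fold diluted from DMSO, then incubated 16 h at 37C.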

[18] = ATG_XTT_Cytotoxicity: Cytotoxicity Assessment in the Attagene TRANS-FACTORIAL HepG2 Assay (AID 2283584; active = hit-call score of the fitted dose curve at least 0.9, where 1 is the maximum)
Outline: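 Cells: human HepG2, transiently transfected with MRTU reporter constructs. Exposure 24 h. Readout: XTT, cell number. Baseline/neg ctrl DMSO; loss-of-signal scored.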

[19] = biological target: Cellular tumor antigen p53 (Homo sapiens) (UniProt P04637); experiment: TOX21_p53_BLA_p3_ratio: Tox21 HCT-116 p53 Agonism Beta-lactamase Assay, Ratio, Phase 3 (AID 2283596; active = hit-call score of the fitted dose curve at least 0.9, where 1 is the maximum)
Outline: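 Cells were seeded at 4000/well, rested 5 h at 37C, then dosed with DMSO compound solutions (217-fold dilution) for 16 h. CCF4-AM substrate was loaded for 2 h at room temperature, and the 460/530 nm emission ratio was fitted for gain of signal versus DMSO.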

TIMP1, TIMP1 (gene 7076) = experiment: LTEA_HepaRG_TIMP1: Life Technologies and Expression Analysis (LTEA) Assay for TIMP1 using HepaRG (AID 2283534); conditions: mRNA level, 48 h; actives raise or lower the signal;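 note: TaqMan qRT-PCR signal normalized to ACTB GAPDH and POLR2A housekeeping genes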
Outline: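 Readout is TIMP1 mRNA level measured by qRT-PCR and normalized to three housekeeping genes. Human HepaRG cells were treated for 48 h in duplicate at eight concentrations up to 100 uM (0.5% DMSO); gain or loss fitted against DMSO.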

Measured: AC50

Signal transducer and activator of transcription 3 (Homo sapiens), sequence (P40763 whole entry, looked up): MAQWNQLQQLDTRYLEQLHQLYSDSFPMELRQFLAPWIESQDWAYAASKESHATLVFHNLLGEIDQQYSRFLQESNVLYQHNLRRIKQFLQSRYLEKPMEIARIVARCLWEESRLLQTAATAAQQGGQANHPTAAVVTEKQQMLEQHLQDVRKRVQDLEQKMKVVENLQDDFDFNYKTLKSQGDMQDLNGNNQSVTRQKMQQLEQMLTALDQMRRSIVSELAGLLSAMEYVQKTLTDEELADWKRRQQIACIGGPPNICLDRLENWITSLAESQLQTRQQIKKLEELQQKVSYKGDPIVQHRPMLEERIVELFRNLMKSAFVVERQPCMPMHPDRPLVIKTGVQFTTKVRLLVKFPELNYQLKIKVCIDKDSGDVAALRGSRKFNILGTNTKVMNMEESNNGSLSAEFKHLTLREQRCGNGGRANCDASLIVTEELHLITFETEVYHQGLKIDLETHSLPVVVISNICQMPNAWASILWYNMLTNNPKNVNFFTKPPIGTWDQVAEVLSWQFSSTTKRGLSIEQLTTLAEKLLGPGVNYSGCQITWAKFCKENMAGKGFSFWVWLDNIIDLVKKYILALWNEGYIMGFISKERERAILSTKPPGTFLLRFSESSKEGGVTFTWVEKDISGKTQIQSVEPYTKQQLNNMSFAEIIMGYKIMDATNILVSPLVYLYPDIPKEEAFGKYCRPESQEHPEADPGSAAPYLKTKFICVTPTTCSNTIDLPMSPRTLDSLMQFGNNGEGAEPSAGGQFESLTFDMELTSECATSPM
Cellular tumor antigen p53 (Homo sapiens), sequence (P04637 whole entry, looked up): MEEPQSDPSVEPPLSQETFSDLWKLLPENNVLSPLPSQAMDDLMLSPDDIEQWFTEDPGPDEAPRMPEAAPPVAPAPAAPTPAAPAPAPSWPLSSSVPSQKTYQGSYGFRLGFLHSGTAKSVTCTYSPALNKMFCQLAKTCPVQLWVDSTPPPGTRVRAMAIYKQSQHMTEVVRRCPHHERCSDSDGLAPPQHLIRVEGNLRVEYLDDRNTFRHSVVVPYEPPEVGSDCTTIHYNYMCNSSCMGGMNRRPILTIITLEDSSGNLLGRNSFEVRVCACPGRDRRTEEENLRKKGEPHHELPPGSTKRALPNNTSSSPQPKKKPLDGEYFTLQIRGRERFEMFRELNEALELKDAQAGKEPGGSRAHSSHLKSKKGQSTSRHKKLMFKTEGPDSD
Nuclear factor erythroid 2-related factor 2 (Homo sapiens), sequence (Q16236 whole entry, looked up): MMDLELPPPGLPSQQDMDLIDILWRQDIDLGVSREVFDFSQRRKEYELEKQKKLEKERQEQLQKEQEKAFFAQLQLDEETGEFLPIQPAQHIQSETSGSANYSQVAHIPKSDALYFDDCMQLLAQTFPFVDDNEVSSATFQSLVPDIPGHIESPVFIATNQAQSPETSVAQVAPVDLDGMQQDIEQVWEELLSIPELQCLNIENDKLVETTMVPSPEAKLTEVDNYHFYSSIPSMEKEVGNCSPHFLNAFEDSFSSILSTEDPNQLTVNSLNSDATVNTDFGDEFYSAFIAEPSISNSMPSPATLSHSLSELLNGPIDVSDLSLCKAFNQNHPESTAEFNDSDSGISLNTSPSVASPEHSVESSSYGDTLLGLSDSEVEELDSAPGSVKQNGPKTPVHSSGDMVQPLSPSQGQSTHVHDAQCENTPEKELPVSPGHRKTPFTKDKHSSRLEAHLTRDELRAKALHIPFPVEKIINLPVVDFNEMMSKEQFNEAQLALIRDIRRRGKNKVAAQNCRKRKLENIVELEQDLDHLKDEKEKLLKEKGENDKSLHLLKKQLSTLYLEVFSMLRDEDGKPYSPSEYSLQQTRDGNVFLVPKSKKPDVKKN

CCCCc1ccc2c(n1)[C@@H](c1ccc(OC)cc1C[C@H](C)C(=O)O)[C@H](C(=O)O)[C@H]2c1ccc2c(c1)OCO2
not listed: [18] | [19] | TIMP1, TIMP1 (gene 7076)
inactive: all other assays above

Nc1ccc(S(=O)(=O)c2ccc(N)cc2)cc1
active: [3] 0.767 µM
not listed: TIMP1, TIMP1 (gene 7076)
inactive: all other assays above

c1cc(-c2ccncc2)ccn1
active: [11] 50 µM
not listed: [9]
inactive: all other assays above

CCOC(=O)C(C)(C)Oc1ccc(Cl)cc1
active: [11] 15.8 µM
not listed: [12] | [18]
inactive: all other assays above

O=C(O)Cc1ccccc1Nc1c(Cl)cccc1Cl
active: [11] 6.2 µM | [16] 68.9 µM | [19] 86 µM
inactive: [1] | [2] | [3] | [4] | [5] | [6] | [7] | [8] | [9] | [10] | [12] | [13] | [14] | [18] | [15] | [16] | [17] | [19]

NC(=O)Cn1c(=O)cc(CCN2CCN(c3nccc4sccc34)CC2)c2ccc(F)cc21
active: [7] 39.1 µM | [9] 50 µM | [10] 50 µM | [11] 12.6 µM | [13] 77 µM
not listed: [12] | [15] | [18] | [19]
inactive: all other assays above

Nc1nc(N)c2nc(CNc3ccc(C(=O)N[C@@H](CCC(=O)O)C(=O)O)cc3)cnc2n1
inactive: [1] | [2] | [3] | [4] | [6] | [7] | TIMP1, TIMP1 (gene 7076) | [8] | [9] | [10] | [11] | [13] | [18] | [15] | [16] | [19]
active: [5] 0.0974 µM | [15] 0.0118 µM | [16] 0.0308 µM | [17] 0.0381 µM | [19] 0.0688 µM
